# Source: PubChem (National Center for Advancing Translational Sciences (NCATS))
# Cruzain noTriton – blocks cruzain activity in detergent-free assay | purified cruzain, Z-FR-AMC fluorescence, no detergent | Potency, µM, for inactives: max response, negative = inhibition, most hits filed as inhibitors | 200,000 tested, 2.3% active;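 note: plate controls were enzyme without inhibitor for no effect and buffer without enzyme for full effect; nearly all actives have a fitted effect of over 40% in size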
# Target sequence (P25779 123-467 limits assumed): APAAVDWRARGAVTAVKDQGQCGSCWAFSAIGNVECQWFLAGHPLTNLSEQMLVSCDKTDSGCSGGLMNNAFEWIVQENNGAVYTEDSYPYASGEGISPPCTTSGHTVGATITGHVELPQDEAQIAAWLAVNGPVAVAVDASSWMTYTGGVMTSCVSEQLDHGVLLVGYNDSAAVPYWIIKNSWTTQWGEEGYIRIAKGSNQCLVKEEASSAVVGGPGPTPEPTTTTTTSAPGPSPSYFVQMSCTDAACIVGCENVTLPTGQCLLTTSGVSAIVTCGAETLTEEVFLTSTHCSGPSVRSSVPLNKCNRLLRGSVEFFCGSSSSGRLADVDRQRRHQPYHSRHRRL
#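 Detergent-free condition (0.00005% Triton X-100) in acetate buffer pH 5.5 with DTT. 1.5 nM enzyme and compound were pre-mixed 15 min, then 2 uM Z-FR-AMC substrate added; reaction progress from fluorescence change between first and third reads (60 s).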
# Cruzain Triton – cruzain (T. cruzi) inhibition with detergent; purified cruzain, Z-FR-AMC fluorescence, 0.01% Triton; Potency, µM, for inactives: max response, negative = inhibition, actives largely listed as inhibitors; P25779; 200,000 tested, 0.43% active;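 note: plate controls were neutral wells for no effect and buffer without enzyme for full effect; nearly all actives have a fitted effect of over 40% in size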
#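 Cysteine protease activity tested under reducing, mildly acidic conditions (100 mM sodium acetate pH 5.5, 5 mM DTT) plus 0.01% Triton X-100. Cruzain 1.5 nM; substrate Z-FR-AMC 2 uM; 15 min compound preincubation at room temperature.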
# * marks the source's active call; other numbers are inactive results; ? = inconclusive. Compounds with a hit are over-represented: about 2.4% of the library has one in this group of screens. Calls come from the whole dose curve; as a rule, active = well fitted curve in the direction sought with a large enough effect; inconclusive = small, poorly fitted or top-dose-only effect, or another doubt; inactive = no such curve, though single readings can be large; an effect the other way counts as inactive or inconclusive. Potency is the fitted concentration of half-maximal effect.
SMILES,Cruzain noTriton,Cruzain Triton
Cc1ccc(C)c(N2CCN(S(=O)(=O)c3ccc4[nH]c5c(c4c3)CCCCC5)CC2)c1,7.9µM*,0%
CC(=O)NCCC(=O)Nc1nc(-c2cccs2)c(-c2cccs2)s1,?,-6%
Cc1ccc(/C=C/c2onc(C)c2S(=O)(=O)N2CCC(C(=O)N3CCOc4ccccc43)CC2)cc1,-28%,-3%
Cc1ccc(CNC(=O)c2c(Nc3ccccc3C)sc(C(=O)c3ccc(F)cc3)c2N)cc1,?,-4%
COc1cc2c(cc1OC)Cc1cc(OC)c(OC)cc1Cc1cc(OC)c(OC)cc1C2,7%,1%
Cc1nc(N2CCOCC2)c2c(C(=O)N3CCN(c4ccccc4F)CC3)c(C)oc2n1,18%,0%
CCOc1ccccc1-c1nc(-c2ccc(NC(=O)Cc3ccccc3OC)cc2)no1,25µM*,4%
Cc1ccc2c(C(=O)CSc3ccccc3)c(C)[nH]c2c1,13µM*,2%
Cc1cc2oc(=O)cc(CN3CCOCC3)c2cc1C,-9%,0%
CCCCC12CN3CC(C)(CN(C1)C3c1ccc(OCc3ccccc3)cc1)C2=O (configuration not stated),-4%,2%
CCN(CC)S(=O)(=O)c1ccc2c(c1)nc(CN(C)C(=O)c1cccc(Cl)c1)n2C,-6%,1%
Cc1oc(-c2ccc(C(=O)NCCCOC(C)C)cc2)nc1CS(=O)(=O)c1ccccc1,5%,-2%
COc1cccc(NC(=O)/C(C#N)=C/c2ccc(-c3ccc(C)cc3)o2)c1,?,-6%
COc1cccc(-c2ccc3c(N)c(C(=O)NCc4ccc(Cl)cc4)sc3n2)c1,?,-6%
CCC(C)NC(=O)CN1C(=O)c2cccnc2Oc2ccc(C)cc21 (configuration not stated),-2%,-1%
CCC(=O)Nc1ccc2c(c1)C(=O)c1ccccc1C2=O,7%,-7%
CCOc1cccc(C(=O)NC(=S)Nc2ccc(N3CCCC3)cc2)c1,32µM*,?
CN(C)C1C(=O)C(C(N)=O)=C(O)[C@@]2(O)C(=O)C3=C(O)c4c(O)cccc4[C@@](C)(O)C3[C@H](O)C12 (some centres not stated),-9%,-9%
Cc1ccc(C)c(NC(c2ccccc2)c2nnc(-c3ccccc3F)o2)c1 (configuration not stated),4%,-2%
Cc1ccc2c(c1[N+](=O)[O-])C(=O)c1ccccc1C2=O,2%,6%
CCOc1ccccc1NC(=O)c1nc(SC(C)C)ncc1Cl,-12%,-2%
CCc1ccccc1NC(=O)Nc1cc(C(=O)NCc2ccc(OC)cc2)ccc1N1CCCC1,13%,4%
CCN(CC)C(=S)SCC(=O)Nc1nc(-c2ccccc2)c(-c2ccccc2)o1,32µM*,-2%
COc1cccc(N2CCN(CC(=O)NCc3cccs3)CC2)c1,-3%,1%
O=C(c1ccc2c(c1)OCCO2)N(Cc1cccnc1)c1nc2ccc(F)cc2s1,-4%,3%
SMILES,Cruzain noTriton,Cruzain Triton
COc1ccc(-c2cc3ccccc3oc2=O)cc1NC(=S)NC(=O)c1ccc2c(c1)OCCO2,13µM*,-3%
COc1ccc(CNC(=O)Cn2nnc(-c3ccc(NC(=O)C4CCCCC4)cc3)n2)cc1,10µM*,3%
COc1ccc(Cn2c(SCc3ccc(C(=O)NCc4cccs4)cc3)nc3cccnc32)cc1,?,-6%
COc1ccc(-c2noc(CSc3nnc(Cc4ccccc4)n3-c3ccc(F)cc3)n2)cc1,3%,-7%
O=C(NCCc1nc2ccccc2[nH]1)Nc1ccccc1,-3%,3%
Cc1cccc(C)c1NC(=O)CN1C(=O)c2cccc3cccc1c23,-20%,1%
Cc1c(C(=O)NCC2COc3ccccc3O2)oc2ccc(S(=O)(=O)N3CCOCC3)cc12 (configuration not stated),10%,-3%
COc1cccc(/C=C/c2nc(C#N)c(NCCN(C)C)o2)c1,20µM*,25µM*
CC(=O)Nc1ccc(Nc2ccc3cc(S(=O)(=O)N4CCCCC4)ccc3n2)cc1,5%,-10%
COc1ccc(/C=N/NC(=O)c2ccccc2Cl)cc1CSc1nc2ccccc2s1,16µM*,-8%
COc1ccccc1C(=O)Nc1cc2cc(Br)ccc2oc1=O,16µM*,-2%
NC(=S)N=Nc1c(O)[nH]c2cc(F)c(F)cc12,10µM*,14µM*
Cc1ccc(Cl)cc1NC(=O)/C(C#N)=C/c1c(C)n(Cc2ccccc2)c2ccccc12,3%,0%
CCc1cc(=O)oc2c(C)c3c(cc12)CN(CCc1ccccc1OC)CO3,-6%,-5%
O=C(CCNS(=O)(=O)c1ccc2c(c1)CCCC(=O)N2)NCc1ccccc1Cl,-1%,-3%
COc1ccc(Nc2nnc(SC(C(=O)Nc3ccc(OC)c(Cl)c3)c3ccccc3)s2)cc1 (configuration not stated),6.3µM*,-1%
Cc1nc2c(C(=O)NCc3ccc4c(c3)OCO4)cnn2c(C)c1Cc1ccc(F)cc1Cl,16µM*,-7%
CCOc1ccc(C(=O)NCC(=O)OCC(=O)Nc2ccccc2OCC)cc1,-7%,-26%
CC(=O)C1=C(C)NC(SCC(=O)c2ccc(Cl)c(Cl)c2)=C(C#N)C1c1ccco1 (configuration not stated),?,-20%
COc1ccc(/C=N/N2CCN(C3c4ccccc4-c4ccccc43)CC2)cc1O,15%,-4%
O=C(N/N=C/c1c[nH]c2c1ccc1ccccc12)c1ccc([N+](=O)[O-])cc1,6.3µM*,-4%
COc1ccc2oc(=N)c(C(=O)Nc3ccccc3)cc2c1,5%,4%
CCCCCN1C(C(=O)c2ccccc2)=C(NC(=O)c2ccc(OC)cc2)c2ccccc2S1(=O)=O,?,-5%
O=C(CSc1nnc(-c2cccc(S(=O)(=O)N3CCCCC3)c2)o1)c1ccc[nH]1,16µM*,0%
Cc1ccc(Nc2sc(C(=O)c3ccccc3)c(N)c2C(=O)NC(C)C)cc1,9%,-3%
SMILES,Cruzain noTriton,Cruzain Triton
Cc1nnc(SCC(=O)Nc2ccc(Br)cc2)[nH]c1=O,-6%,0%
Cc1cc(C)c(Cn2c3ccccc3c3cnn(CC(=O)NC4CCC(C)CC4)c(=O)c32)c(C)c1 (configuration not stated),2µM*,-2%
CCOC(=O)CNC(=O)N1CCCN(S(=O)(=O)c2ccc3c(ccn3CC)c2)CC1,-8%,-2%
COc1ccc(/C=C/C(=O)NC(=S)NNC(=O)Cc2cccs2)cc1,13µM*,0%
CCOc1ccc(C(=O)Nc2cccc(NC(=O)c3ccc(C(C)(C)C)cc3)c2)cc1Br,7.9µM*,1%
Cc1ccc(S(=O)(=O)N2CCC(n3c(C)nc4cccnc43)CC2)c(C)c1,?,-2%
O=C(Cn1c(=O)n(Cc2ccco2)c(=O)c2c3c(sc21)CCCC3)Nc1ccccc1,25µM*,-6%
CCOc1ccc(NC(=O)Cn2c(=O)n(CC3CCC(C(=O)NCCc4ccccc4)CC3)c(=O)c3ccccc32)cc1 (configuration not stated),3%,-1%
Cc1cccc2cc(C#N)c(SCC(=O)NCC3CCCO3)nc12 (configuration not stated),-16%,2%
COc1ccc(-c2nc(-c3ccccc3)c(NC(C)C)o2)cc1,-11%,0%
C(=N\Nc1nc2ccccc2[nH]1)/c1c[nH]c2ccccc12,16µM*,?
O=C(Nc1nc(-c2ccccc2)c(C(=O)c2ccccc2)s1)c1ccc(S(=O)(=O)N2CCCCC2)cc1,7.9µM*,-5%
N=C(N)SCCc1ccncc1,3%,-1%
O=c1oc2ccc(Cl)cc2cc1-c1nnc(Nc2cccc(C(F)(F)F)c2)s1,5µM*,-1%
Cn1c(C(=O)Nc2cccc(Cl)c2)cc2c(=O)n(C)c3ccccc3c21,3%,1%
O=C(O)c1sc2cc(C(F)(F)F)cnc2c1-c1ccccc1,16µM*,?
O=C(COc1cccc(Cl)c1)N1CCC(c2nc3ccccc3s2)CC1,?,-9%
O=C(CSC(=S)N1CCCCC1)Nc1nc(-c2ccccc2)c(-c2ccccc2)o1,?,1%
